Data on 7 compounds can be found in ChEMBL document CHEMBL2218924, “A broad activity screen in support of a chemogenomic map for kinase signalling research and drug discovery” (Biochem J, 2013).

Assay [1] deals with BDNF/NT-3 growth factors receptor (Homo sapiens) (UniProt Q16620). Particulars: at 10 µM.
Assay [2] has as its target T1, Tyrosine-protein kinase TXK (Homo sapiens) (UniProt P42681).
T1 sequence (whole entry): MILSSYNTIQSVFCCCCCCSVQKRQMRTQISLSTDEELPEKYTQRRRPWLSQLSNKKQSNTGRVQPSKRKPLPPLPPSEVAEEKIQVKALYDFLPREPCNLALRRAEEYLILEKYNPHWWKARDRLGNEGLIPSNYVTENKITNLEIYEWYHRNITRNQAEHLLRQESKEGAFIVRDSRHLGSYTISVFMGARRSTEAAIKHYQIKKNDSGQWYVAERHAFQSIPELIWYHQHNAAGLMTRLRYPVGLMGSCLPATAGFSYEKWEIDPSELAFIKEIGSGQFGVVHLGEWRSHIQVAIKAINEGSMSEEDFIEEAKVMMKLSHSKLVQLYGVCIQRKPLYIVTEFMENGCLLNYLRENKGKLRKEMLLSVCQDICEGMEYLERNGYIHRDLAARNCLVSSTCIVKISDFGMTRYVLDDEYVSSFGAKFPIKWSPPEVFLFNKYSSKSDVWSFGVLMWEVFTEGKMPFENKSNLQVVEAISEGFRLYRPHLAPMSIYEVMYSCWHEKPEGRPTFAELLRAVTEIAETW
The settings on record: at 1 µM.

Assay [3] addresses T1, Tyrosine-protein kinase TXK (Homo sapiens). The settings on record: at 10 µM.
Assay [4] concerns the target T2, Serine/threonine-protein kinase ULK2 (Homo sapiens) (UniProt Q8IYT8).
T2 sequence (whole entry): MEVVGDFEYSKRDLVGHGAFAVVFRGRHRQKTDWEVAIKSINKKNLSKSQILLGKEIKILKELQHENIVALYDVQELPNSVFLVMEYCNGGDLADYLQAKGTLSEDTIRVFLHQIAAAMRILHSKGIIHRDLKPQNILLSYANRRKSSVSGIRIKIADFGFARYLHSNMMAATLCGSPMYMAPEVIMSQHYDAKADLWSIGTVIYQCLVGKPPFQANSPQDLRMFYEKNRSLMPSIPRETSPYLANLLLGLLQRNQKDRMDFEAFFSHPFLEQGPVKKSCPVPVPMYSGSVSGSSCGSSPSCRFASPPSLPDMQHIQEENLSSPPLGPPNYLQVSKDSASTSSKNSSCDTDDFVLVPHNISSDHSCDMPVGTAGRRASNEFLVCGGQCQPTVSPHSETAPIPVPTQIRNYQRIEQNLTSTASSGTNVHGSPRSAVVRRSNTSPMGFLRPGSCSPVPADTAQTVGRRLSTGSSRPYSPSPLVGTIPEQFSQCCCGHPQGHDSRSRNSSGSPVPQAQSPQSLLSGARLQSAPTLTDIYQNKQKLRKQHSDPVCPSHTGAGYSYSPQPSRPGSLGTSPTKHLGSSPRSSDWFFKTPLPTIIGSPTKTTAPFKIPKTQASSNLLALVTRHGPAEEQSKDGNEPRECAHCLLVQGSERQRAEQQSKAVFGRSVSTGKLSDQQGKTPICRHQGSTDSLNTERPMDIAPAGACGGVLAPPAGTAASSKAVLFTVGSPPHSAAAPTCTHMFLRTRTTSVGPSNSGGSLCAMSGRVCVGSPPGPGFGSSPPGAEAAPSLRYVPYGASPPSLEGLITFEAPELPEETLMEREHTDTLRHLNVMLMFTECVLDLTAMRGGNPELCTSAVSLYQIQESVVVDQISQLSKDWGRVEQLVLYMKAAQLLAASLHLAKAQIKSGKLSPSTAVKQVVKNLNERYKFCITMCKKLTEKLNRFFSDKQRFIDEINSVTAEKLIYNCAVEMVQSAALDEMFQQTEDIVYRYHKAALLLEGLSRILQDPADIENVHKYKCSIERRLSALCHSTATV
The settings on record: at 1 µM.

In assay [5] the target is T2, Serine/threonine-protein kinase ULK2 (Homo sapiens). Particulars: at 10 µM.
Assay [6] concerns the target T3, Serine/threonine-protein kinase ULK3 (Homo sapiens) (UniProt Q6PHR2).
T3 sequence (whole entry): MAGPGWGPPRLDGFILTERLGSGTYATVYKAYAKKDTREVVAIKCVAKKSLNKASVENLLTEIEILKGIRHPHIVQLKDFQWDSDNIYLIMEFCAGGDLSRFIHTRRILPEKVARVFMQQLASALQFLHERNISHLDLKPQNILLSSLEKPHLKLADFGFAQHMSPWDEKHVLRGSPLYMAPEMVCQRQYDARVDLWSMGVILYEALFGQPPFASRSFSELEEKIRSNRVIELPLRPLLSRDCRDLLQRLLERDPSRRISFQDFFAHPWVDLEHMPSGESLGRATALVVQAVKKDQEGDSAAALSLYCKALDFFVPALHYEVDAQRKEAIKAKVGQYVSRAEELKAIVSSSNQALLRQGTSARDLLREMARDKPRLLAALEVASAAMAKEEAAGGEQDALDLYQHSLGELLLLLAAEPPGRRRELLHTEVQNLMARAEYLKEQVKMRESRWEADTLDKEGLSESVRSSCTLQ
The settings on record: at 1 µM.

Assay [7] has as its target T3, Serine/threonine-protein kinase ULK3 (Homo sapiens). The settings on record: at 10 µM.
The target of assay [8] is Serine/threonine-protein kinase WNK2 (Homo sapiens) (UniProt Q9Y3S1). The settings on record: at 1 µM.
Chain of Serine/threonine-protein kinase WNK2 (Homo sapiens) (Q9Y3S1 whole entry): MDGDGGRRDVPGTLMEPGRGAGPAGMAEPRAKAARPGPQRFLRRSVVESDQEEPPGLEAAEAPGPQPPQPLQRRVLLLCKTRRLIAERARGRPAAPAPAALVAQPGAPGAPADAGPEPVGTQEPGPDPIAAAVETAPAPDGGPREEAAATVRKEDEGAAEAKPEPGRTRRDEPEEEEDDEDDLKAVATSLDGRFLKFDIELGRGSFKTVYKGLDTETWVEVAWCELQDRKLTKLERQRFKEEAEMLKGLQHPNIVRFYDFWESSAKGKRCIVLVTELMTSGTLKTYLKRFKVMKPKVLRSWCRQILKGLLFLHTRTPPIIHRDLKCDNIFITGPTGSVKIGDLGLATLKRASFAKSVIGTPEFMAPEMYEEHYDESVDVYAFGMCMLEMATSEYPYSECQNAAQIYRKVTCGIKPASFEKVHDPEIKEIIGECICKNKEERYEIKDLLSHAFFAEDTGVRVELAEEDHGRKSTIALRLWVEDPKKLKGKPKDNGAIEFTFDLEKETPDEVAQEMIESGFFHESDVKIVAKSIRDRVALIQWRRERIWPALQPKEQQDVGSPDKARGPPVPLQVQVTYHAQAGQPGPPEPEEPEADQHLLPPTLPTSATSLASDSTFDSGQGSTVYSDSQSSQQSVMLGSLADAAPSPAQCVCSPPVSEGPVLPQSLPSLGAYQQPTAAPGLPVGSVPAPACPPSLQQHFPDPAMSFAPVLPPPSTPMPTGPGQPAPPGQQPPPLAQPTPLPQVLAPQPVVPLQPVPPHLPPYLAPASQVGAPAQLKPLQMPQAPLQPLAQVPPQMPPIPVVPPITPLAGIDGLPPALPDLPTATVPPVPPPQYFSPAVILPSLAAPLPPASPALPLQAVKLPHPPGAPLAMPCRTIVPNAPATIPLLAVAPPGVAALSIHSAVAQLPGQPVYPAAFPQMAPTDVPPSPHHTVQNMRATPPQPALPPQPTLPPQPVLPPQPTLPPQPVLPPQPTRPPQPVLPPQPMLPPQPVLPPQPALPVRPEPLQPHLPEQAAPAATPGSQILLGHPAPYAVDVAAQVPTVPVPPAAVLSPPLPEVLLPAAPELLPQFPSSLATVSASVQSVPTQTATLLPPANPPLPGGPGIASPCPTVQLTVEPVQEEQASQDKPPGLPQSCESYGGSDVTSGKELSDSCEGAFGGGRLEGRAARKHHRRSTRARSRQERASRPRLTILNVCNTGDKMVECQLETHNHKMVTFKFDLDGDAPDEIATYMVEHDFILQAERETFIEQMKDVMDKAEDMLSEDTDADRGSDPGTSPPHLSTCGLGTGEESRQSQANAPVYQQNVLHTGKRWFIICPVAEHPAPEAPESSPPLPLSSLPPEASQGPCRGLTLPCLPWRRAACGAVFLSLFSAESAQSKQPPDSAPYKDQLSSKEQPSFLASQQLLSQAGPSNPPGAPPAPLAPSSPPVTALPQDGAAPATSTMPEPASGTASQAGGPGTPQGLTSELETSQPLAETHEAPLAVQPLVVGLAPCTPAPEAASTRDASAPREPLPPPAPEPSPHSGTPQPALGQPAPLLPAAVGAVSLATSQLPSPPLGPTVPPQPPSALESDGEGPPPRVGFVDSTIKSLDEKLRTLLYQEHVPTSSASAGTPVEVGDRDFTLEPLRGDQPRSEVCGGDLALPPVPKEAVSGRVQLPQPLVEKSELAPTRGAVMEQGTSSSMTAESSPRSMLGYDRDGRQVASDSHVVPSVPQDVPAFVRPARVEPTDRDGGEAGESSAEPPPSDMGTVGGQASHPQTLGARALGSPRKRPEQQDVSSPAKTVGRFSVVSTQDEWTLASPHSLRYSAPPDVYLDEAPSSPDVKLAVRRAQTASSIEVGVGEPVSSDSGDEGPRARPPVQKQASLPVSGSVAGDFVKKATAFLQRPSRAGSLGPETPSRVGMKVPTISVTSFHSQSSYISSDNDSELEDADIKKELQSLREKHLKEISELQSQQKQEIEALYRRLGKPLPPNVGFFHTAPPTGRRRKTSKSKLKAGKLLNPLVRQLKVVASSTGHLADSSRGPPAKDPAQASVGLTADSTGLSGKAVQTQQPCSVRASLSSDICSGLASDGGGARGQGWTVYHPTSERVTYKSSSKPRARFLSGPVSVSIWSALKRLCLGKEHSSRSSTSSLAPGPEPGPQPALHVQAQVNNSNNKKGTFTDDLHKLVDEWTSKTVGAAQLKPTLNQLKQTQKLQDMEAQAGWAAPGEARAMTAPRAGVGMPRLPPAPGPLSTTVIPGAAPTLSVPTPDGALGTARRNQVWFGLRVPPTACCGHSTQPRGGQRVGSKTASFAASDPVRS
Assay [9] has the same target. The settings on record: at 10 µM.
Assay [10] addresses Tyrosine-protein kinase Yes (Homo sapiens) (UniProt P07947). The settings on record: at 1 µM.
Assay [11] has the same target. The settings on record: at 10 µM.
Assay [12] deals with Death-associated protein kinase 3 (Homo sapiens) (UniProt O43293). Particulars: at 10 µM.
Chain of Death-associated protein kinase 3 (Homo sapiens) (O43293 whole entry, looked up): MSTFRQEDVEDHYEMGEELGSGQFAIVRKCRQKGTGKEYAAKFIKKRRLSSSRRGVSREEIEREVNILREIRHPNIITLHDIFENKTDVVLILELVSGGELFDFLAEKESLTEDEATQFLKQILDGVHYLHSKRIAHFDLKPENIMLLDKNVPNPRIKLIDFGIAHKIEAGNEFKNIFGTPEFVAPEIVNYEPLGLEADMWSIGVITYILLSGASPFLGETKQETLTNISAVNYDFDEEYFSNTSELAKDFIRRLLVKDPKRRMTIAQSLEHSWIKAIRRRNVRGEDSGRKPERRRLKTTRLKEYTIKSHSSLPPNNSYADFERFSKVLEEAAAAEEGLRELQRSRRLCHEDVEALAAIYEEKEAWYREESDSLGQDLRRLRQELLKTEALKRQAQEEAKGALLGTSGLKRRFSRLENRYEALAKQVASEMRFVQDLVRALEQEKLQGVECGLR
Assay [13] has as its target RAF proto-oncogene serine/threonine-protein kinase (Homo sapiens) (UniProt P04049). The settings on record: at 1 µM.
For assay [14] the target is unchanged. The settings on record: at 10 µM.
Assay [15] concerns the target Serine/threonine-protein kinase VRK2 (Homo sapiens) (UniProt Q86Y07). Particulars: at 1 µM.
For assay [16] the target is unchanged. Particulars: at 10 µM.
The target in assay [17] is Serine/threonine-protein kinase WNK3 (Homo sapiens) (UniProt Q9BYP7). Particulars: at 1 µM.
Assay [18] has the same target. The settings on record: at 10 µM.
The target in assay [19] is T4, Tyrosine-protein kinase ZAP-70 (Homo sapiens) (UniProt P43403).
T4 sequence (whole entry): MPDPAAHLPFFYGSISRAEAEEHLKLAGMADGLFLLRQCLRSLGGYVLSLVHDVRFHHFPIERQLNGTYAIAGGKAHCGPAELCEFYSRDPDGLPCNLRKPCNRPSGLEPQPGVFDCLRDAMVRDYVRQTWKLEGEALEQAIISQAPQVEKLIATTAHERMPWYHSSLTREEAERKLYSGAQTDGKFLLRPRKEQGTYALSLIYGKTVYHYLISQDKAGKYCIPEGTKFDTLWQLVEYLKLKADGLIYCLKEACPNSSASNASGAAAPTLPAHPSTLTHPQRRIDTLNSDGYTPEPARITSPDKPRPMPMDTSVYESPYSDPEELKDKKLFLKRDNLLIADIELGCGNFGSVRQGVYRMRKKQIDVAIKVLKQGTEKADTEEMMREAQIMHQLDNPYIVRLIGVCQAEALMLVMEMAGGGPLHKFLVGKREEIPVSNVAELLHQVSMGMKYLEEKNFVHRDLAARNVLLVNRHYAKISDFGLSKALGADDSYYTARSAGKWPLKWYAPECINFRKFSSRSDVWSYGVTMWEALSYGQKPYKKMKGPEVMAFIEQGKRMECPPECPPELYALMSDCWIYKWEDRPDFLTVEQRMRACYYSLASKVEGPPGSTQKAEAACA
Particulars: at 1 µM.

For assay [20], the target named is Death-associated protein kinase 3 (Homo sapiens) (UniProt O43293). The settings on record: at 1 µM.

Chain of RAF proto-oncogene serine/threonine-protein kinase (Homo sapiens) (P04049 whole entry): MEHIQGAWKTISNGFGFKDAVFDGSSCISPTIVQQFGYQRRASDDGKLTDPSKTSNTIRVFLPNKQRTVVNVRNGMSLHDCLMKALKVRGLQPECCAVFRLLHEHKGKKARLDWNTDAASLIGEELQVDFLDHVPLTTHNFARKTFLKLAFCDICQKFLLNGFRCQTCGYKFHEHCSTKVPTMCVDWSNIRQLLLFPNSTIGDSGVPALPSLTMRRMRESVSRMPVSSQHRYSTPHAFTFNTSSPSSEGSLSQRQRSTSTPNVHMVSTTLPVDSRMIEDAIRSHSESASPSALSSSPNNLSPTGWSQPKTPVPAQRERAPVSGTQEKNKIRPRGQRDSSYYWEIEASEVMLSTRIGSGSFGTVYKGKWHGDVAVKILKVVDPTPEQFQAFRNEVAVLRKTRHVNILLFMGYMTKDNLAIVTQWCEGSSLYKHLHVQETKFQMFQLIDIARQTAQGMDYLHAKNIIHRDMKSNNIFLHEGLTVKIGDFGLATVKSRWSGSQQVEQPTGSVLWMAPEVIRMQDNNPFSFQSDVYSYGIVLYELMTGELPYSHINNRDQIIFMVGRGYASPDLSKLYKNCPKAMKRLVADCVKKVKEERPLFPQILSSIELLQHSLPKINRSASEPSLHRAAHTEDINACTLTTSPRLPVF
Chain of BDNF/NT-3 growth factors receptor (Homo sapiens) (Q16620 32-822 limits assumed): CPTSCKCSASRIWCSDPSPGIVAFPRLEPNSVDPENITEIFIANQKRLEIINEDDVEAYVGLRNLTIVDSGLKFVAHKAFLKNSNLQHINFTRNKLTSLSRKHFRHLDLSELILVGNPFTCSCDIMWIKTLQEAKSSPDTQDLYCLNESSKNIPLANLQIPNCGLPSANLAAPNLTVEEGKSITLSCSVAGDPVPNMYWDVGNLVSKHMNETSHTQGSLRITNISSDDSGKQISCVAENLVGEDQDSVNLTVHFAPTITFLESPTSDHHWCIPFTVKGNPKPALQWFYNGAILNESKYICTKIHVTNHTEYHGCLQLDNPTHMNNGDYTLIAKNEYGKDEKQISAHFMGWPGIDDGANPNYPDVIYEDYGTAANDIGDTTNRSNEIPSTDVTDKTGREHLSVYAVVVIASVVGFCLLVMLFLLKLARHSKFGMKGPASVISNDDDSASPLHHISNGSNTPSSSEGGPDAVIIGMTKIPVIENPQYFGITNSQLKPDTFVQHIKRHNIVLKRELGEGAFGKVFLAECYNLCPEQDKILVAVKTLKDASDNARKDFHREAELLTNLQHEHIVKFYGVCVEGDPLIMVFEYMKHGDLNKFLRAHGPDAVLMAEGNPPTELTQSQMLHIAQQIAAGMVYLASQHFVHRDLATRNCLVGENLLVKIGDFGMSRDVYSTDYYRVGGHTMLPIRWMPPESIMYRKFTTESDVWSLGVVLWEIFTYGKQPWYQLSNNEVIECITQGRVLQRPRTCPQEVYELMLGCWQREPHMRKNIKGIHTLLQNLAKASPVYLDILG
Chain of Tyrosine-protein kinase Yes (Homo sapiens) (P07947 2-543 limits assumed): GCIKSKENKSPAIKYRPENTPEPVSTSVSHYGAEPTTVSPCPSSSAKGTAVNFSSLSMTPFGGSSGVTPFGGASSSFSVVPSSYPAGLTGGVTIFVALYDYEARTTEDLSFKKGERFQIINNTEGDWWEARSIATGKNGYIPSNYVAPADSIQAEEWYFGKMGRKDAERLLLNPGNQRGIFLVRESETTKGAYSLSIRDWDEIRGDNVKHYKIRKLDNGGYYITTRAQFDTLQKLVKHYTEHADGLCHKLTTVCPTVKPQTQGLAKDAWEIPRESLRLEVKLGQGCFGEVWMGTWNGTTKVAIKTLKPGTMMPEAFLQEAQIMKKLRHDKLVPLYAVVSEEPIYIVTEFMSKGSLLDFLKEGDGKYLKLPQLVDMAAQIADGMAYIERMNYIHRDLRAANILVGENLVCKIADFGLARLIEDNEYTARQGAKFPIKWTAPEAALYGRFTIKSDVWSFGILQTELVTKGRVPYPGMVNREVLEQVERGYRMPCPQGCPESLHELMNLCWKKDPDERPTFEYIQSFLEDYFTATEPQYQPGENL

As a reminder, the residual activity is the signal under treatment as a percentage of the control signal. Consider `CCN(CC)C(=O)c1ccc(Nc2nc(OCC3CCCCC3)c3nc[nH]c3n2)cc1`, for which the residual activity in assay [1] came out at 2%; in assay [2], 49%; in [3] it was 5%; in assay [4] it was 80%; in [5], 35%; in [6] it was 36%. In addition, the residual activity is 8% in assay [7]; 96% (inactive) in assay [8]; 48% in [9]; 13% in [10]; 1% in assay [11]; 65% in assay [12]. Besides, the residual activity stood at 62% in [13] and 21% in assay [14].

As for `CC(C)n1cnc2/c(=N/c3cccc(Cl)c3)nc(NCCO)[nH]c21`, the residual activity in assay [1] stood at 2%; in assay [2] it was 68%; in assay [3], 37%; in assay [4], 68%; in assay [5] it was 31%; in [6] it was 42%. Besides, the residual activity in assay [7] was 11%; in assay [15] it was 71% (inactive); in assay [16], 19%; in assay [8], 90% (inactive); in [9], 52%; in assay [17], 88% (inactive). Further, the residual activity is 57% in [18]; 27% in assay [10]; 2% in assay [11]; 98% in assay [19]; 103% in assay [20]; 93% in assay [12]. Further, the residual activity in assay [13] stood at 70%; in assay [14], 31%.

Consider `O=C1c2ccccc2-[n+]2ccc3c([nH]c4ccccc43)c21`, for which the residual activity in [1] was 89%; in assay [2], 75%; in assay [3] it was 75%; in assay [5], 96%; in assay [6], 92%; in assay [7], 95%. Further, the residual activity in [15] is 93% (inactive); in [16], 92%; in assay [8], 95% (inactive); in assay [9], 92%; in assay [17], 91% (inactive); in [18], 93%. Besides, the residual activity in assay [10] turned out to be 113%; in assay [11], 86%; in assay [19] it was 128%; in assay [20], 73%; in assay [12], 78%; in assay [13], 71%. Further, in assay [14], the residual activity amounted to 73%.

Take `O=C1Nc2ccc(Br)cc2/C1=C\c1cc2c([nH]1)CCCC2`: the residual activity was 44% in assay [1]; 107% in assay [2]; 76% in assay [3]; 52% in [6]; 55% in [7]; 110% (inactive) in assay [8]. Further, the residual activity in [9] is 84%; in [17] it was 118% (inactive); in assay [18], 105%; in assay [10], 79%; in assay [11] it was 63%; in [19] it was 112%. For the same compound, the residual activity worked out at 99% in [13] and 102% in assay [14].

Regarding `CC(=O)c1ccc(N2CCOCC2)cc1O`, the residual activity in assay [1] turned out to be 108%; in assay [2] it was 85%; in assay [3] it was 86%; in [4], 106%; in assay [5] it was 90%; in assay [6] it was 106%. The residual activity in assay [7] was 90%; in assay [15] it was 107% (inactive); in assay [16], 96%; in [9], 94%; in assay [17], 104% (inactive); in assay [18] it was 104%. In addition, the residual activity in [19] is 84%; in assay [20] it was 106%; in assay [12] it was 97%; in [13], 83%; in assay [14] it was 97%.

Consider `c1ccc(-c2n[nH]cc2-c2ccnc3ccccc23)nc1`, for which the residual activity in assay [3] was 64%; in assay [5], 97%; in assay [6], 100%; in assay [7] it was 98%; in assay [15] it was 95% (inactive); in [16], 67%. Also, the residual activity in assay [8] is 105% (inactive); in assay [9], 88%; in [17], 97% (inactive); in assay [18] it was 91%; in [10], 98%; in assay [11], 53%. Moreover, the residual activity in assay [12] came out at 96%; in assay [13], 81%; in assay [14], 51%.

Turning to `Cc1cccc(-c2[nH]c(C(C)(C)C)nc2-c2ccc3c(c2)OCO3)n1`, the residual activity was 98% in assay [3]; 94% in [5]; 104% in [6]; 96% in [7]; 105% (inactive) in assay [15]; 71% in assay [16]. In addition, the residual activity in [8] is 106% (inactive); in assay [9] it was 84%; in [17], 89% (inactive); in assay [18], 89%; in assay [10], 103%; in assay [11], 44%. Also, the residual activity amounted to 82% in assay [13] and 71% in assay [14].
